# PLK1 PBD block = inhibitors of human PLK1 polo-box domain binding | P53350 | Plk1 PBD binding of FITC phosphopeptide, fluorescence polarization | Potency, µM, without a hit: max response, negative = inhibition, usual class: inhibitors | hit rate 2.8% among 360,000 | AID 720504; further: series mostly up to about 57 µM; on the % scale 0 is the no-effect control and ±100 the full control effect; nearly all actives have a fitted effect of over 65% in size
# Sfp PPTase inh = inhibitors of Bacillus subtilis Sfp phosphopantetheinyl transferase; Q9F4F7; Biochemical Sfp PPTase activity, qHTS; Potency, µM, for inactives: largest response in the series, negative = inhibition, most hits filed as inhibitors; hit rate 3.5% among 310,000;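 further: the enzyme is Sfp with the accession as filed and its product quenches rhodamine fluorescence; 0% = enzyme reaction without inhibitor and -100% = no enzyme wells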
#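 Step 1, compound plus 15 nM Sfp-PPTase, 15 min, room temperature. Step 2, add rhodamine-CoA (5 uM) and BHQ-2-YbbR (12.5 uM). Step 3, read 525/598 nm fluorescence at 0 and 30 min.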
# BAZ2B block = blocks human BAZ2B. AlphaScreen BAZ2B-H3K14Ac peptide displacement. Q9UIF8. hit rate 4.4% among 360,000. Potency, µM (series often up to 114 µM), for the others: top-dose activity change, negative = inhibition, usual class: inhibitors; further: on the % scale 0 is the no-effect control and ±100 the full control effect; nearly all actives have a fitted effect of over 60% in size
#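 Inhibition is scored as reduced AlphaScreen emission. The BAZ2B/b-H3(5-23)K14Ac complex (50 nM each) in PBS pH 7.4, 0.01% Tween-20 meets compound (up to 110 uM) for 30 min at RT before bead addition.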
# HP1b chromo inh = inhibitors of HP1-beta chromodomain binding to methylated histone tails. P83916. AlphaScreen HP1-beta / biotin-H3K9me3 peptide binding. Potency, µM (series often up to 114 µM), inactives show top-dose activity change, negative = inhibition, actives largely listed as inhibitors. hit rate 0.56% among 390,000. AID 540317; further: nearly all actives have a fitted effect of over 70% in size
# Target sequence (P83916 whole entry, looked up): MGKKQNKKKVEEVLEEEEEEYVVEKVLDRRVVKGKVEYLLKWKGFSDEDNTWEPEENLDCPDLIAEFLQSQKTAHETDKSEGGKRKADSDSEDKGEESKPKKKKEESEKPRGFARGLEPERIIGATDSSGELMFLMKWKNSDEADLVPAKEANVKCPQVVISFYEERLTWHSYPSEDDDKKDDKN
#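 HP1-beta protein (50 nM final) preincubated 30 min at room temperature with biotinylated H3(1-18)K9me3 peptide (50 nM) in PBS pH 7.4, 0.01% Tween-20, then compound added for 30 min. AlphaScreen streptavidin donor/nickel chelate acceptor beads (10 ug/mL final), 30 min dark, luminescence read.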
# JMJD2A Tudor inh = blocks the human JMJD2A Tudor domain | O75164 | AlphaScreen JMJD2A-Tudor / H3K4me3 peptide binding | Potency, µM (top dose mostly 114 µM), inactives show at the top dose activity change, negative = inhibition, actives largely listed as inhibitors | hit rate 4.4% among 390,000 | AID 504339; further: on the % scale 0 is the no-effect control and ±100 the full control effect; nearly all actives have a fitted effect of over 50% in size
# G9a block = inhibitors of human histone lysine methyltransferase G9a | G9a H3K9 monomethylation, AlphaScreen, 2 h | Potency, µM (highest dose often 102 µM), inactives show at the top dose activity, negative = inhibition, actives largely listed as inhibitors | hit rate 8.8% among 350,000 | AID 504332; further: on the % scale 0 is the no-effect control and ±100 the full control effect; nearly all actives have a fitted effect of over 75% in size
# Target sequence (Q96KQ7 913-1193 limits assumed): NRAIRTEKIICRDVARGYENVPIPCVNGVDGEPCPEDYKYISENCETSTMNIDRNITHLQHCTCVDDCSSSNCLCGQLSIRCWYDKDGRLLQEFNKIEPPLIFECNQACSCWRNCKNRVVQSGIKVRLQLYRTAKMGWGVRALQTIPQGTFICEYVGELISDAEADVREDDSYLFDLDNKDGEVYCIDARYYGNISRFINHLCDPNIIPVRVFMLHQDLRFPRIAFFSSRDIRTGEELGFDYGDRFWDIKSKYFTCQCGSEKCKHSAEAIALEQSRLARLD
#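 AlphaScreen detection with an anti-monomethyl H3K9 antibody quantified product after a 2 h room-temperature reaction containing 500 nM biotinylated H3K9 peptide, 20 µM SAM and 20 nM enzyme, which had been preincubated 15 min with compound.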
# * hit, by the source's call; u = inconclusive; x = no result given; [ ] = another dose, or the depositor's remark. Sampled rows, rich in hits. Any-hit rate of the full collection: about 12%. The call rests on the fitted dose curve; in most records, active means well fitted curve in the direction sought with a large enough effect; inconclusive means small, poorly fitted or top-dose-only effect, or another doubt; inactive means no such curve, though single readings can be large; an effect the other way counts as inactive or inconclusive. Potency means the concentration at half of the fitted maximal effect.
SMILES,PLK1 PBD block,Sfp PPTase inh,BAZ2B block,HP1b chromo inh,JMJD2A Tudor inh,G9a block
Cc1ccc(NC2=C(C(=O)c3ccccc3)N(C)S(=O)(=O)c3ccccc32)cc1,-4%,-3%,25µM*,u,u,23%[0.501 µM]
CC(C)C[C@H](NC(=O)[C@H](CCCCN)NC(=O)[C@H](CCC(N)=O)NC(=O)[C@H](Cc1cnc[nH]1)NC(=O)[C@H](Cc1cnc[nH]1)NC(=O)[C@@H](N)C(C)C)C(=O)N[C@H](C(=O)N[C@@H](Cc1ccccc1)C(=O)N[C@@H](Cc1ccccc1)C(=O)N[C@@H](C)C(=O)N[C@@H](CCC(=O)O)C(=O)N[C@@H](CC(=O)O)C(=O)N[C@H](C(=O)NCC(=O)N[C@@H](CO)C(=O)N[C@@H](CC(N)=O)C(=O)N[C@@H](CCCCN)C(=O)O)C(C)C)C(C)C,x,31%,x,x,x,x
C=CC(=O)Nc1cccc(Oc2ccnc(Nc3ccc(N4CCN(C)CC4)cc3)n2)c1,-13%,x,x,u,45µM*,x
Nc1ccc(-n2cnc3cc([N+](=O)[O-])ccc32)cc1,-4%,15%,-6%,4%,-7%,5%[12.7 µM]
C[C@H]1O[C@@H](n2cnc3c(N)ncnc32)C[C@@H]1OP(=O)(O)OP(=O)(O)OP(=O)(O)O,x,1%,x,x,x,x
Nc1nc(NC(=O)c2ccc(Cl)cc2)nn1-c1ccccc1,2%,2%,u,26%,-18%,0%[59 µM]
O=C(COC(=O)c1cc([N+](=O)[O-])ccc1N1CCOCC1)Nc1ccc(Cl)cc1,0%,13%,-37%,-16%,u,u
COC/C=C/C1=CC2=CC(=O)C(C)(OC(=O)C3CCCC3)C(=O)C2=CO1 (stereo unspecified),24µM*,79µM*,56µM*,u,63µM*,u
CCCn1c(CCc2ccccc2)n[nH]c1=S,-5%,4%,8%,16%,4.5µM*,40µM*
Cc1cc(/C=N/O)c(C)n1-c1ccc(Br)cc1,-7%,-6%,45µM*,u,u,u
N#Cc1ccccc1NC(=O)C(=O)NCC(c1cccnc1)N1CCc2ccccc21 (stereo unspecified),x,x,2%,45%,2%,2%[59 µM]
Nc1ccc(N=Nc2ccccc2)c2ccccc12,-3%,-15%,11µM*,-9%,35µM*,10µM*
CC[C@H](C)[C@H](NC(=O)[C@H](Cc1ccc(O)cc1)NC(=O)[C@H](Cc1cnc[nH]1)NC(=O)[C@H](CCCNC(=N)N)NC(=O)[C@H](CC(C)C)NC(=O)[C@H](C)NC(=O)[C@@H](N)CO)C(=O)N[C@@H](CC(N)=O)C(=O)N[C@@H](CC(C)C)C(=O)N[C@H](C(=O)N[C@H](C(=O)N[C@@H](CCCNC(=N)N)C(=O)N[C@@H](CCC(N)=O)C(=O)N[C@@H](CCCNC(=N)N)C(=O)N[C@@H](Cc1ccc(O)cc1)C(N)=O)[C@@H](C)O)[C@@H](C)CC,x,11%,x,x,x,x
O=C(COC(=O)c1ccco1)NCCc1ccc(Cl)cc1,2%,x,-2%,38%,8%,-5%[12.7 µM]
Oc1cccc(C(Nc2nccs2)c2ccc3cccnc3c2O)c1 (stereo unspecified),u,8%,28µM*,u,32µM*,u
Cc1c(C(=O)O)[nH]c2ccc([N+](=O)[O-])cc12,u,4%,79µM*,u,79µM*,u
CC(C)COP(=O)(c1ccc(N(C)C)cc1)C(O)c1ccc(N(C)C)cc1 (stereo unspecified),5%,10%,-36%,1%,u,40µM*
CN(C(=O)c1ccc(NC(=O)Cc2cccc(NC(=O)C3CCN(C(=O)C4CC4)CC3)c2)cc1)C1CC1,1%,x,x,43%,-6%,x
Cc1cc(C)c(NC(=O)Cn2nnc(C(=O)NCc3ccc4c(c3)OCO4)c2N)c(C)c1,u,-1%,-16%,15%,56µM*,17%[59 µM]
OCC1OC(n2cnc3c(N4CCCCC4)ncnc32)C(O)C1O (stereo unspecified),1%,x,x,27%,7%,x
CCN1CCN(CC(O)COc2ccc(C)c(C)c2)CC1 (stereo unspecified),4%,-10%,-33%,36%,-10%,21%[59 µM]
CC(=O)c1ccc(NC(=O)CCc2c(C)nn(-c3ccc(N4CCOCC4)nn3)c2C)cc1,21µM*,21%,u,5%,u,16%[59 µM]
O=C1c2ccccc2NC(c2ccc(F)cc2)N1Cc1ccco1 (stereo unspecified),-15%,0%,u,53%,-16%,-25%
Cc1c(C(=O)N2CCN(Cc3ccccc3)CC2)oc2c1C(=O)CC(C)(C)C2,u,-28%,79µM*,18%,-17%,35µM*
CN1C(=O)NC(c2ccccc2[N+](=O)[O-])C2=C1CC(C)(C)CC2=O (stereo unspecified),-16%,-23%,-20%,-16%,-12%,50µM*
SMILES,PLK1 PBD block,Sfp PPTase inh,BAZ2B block,HP1b chromo inh,JMJD2A Tudor inh,G9a block
O=C(N/N=C/c1ccoc1)c1ccccc1F,0%,1%,u,9%,-28%,2%
O=C(NCc1ccccc1Cl)c1cnc(N2CCCCC2)c2ccccc12,x,x,20%,32%[57 µM],18%,39%[59 µM]
O=C1c2ccccc2N2C(=O)c3ccccc3C2N1Cc1ccco1 (stereo unspecified),-5%,50µM*,u,15%,-16%,u
Cn1cccc1C(=O)N1CCC2(CC1)CCN(C(c1ccccc1)c1ccccc1)CC2,x,20%,x,x,x,-2%[12.7 µM]
Cc1ccc(S(=O)(=O)NNC(=O)c2ccncc2)cc1[N+](=O)[O-],-14%,-4%,-30%,21%,4µM*,50µM*
CC(C)Oc1ccc(C(=O)Nc2ncn[nH]2)cc1,-2%,9%,50µM*,60%,u,-71%
Cn1c(=O)c2c(nc(N3CCOCC3)n2Cc2ccccc2F)n(C)c1=O,x,x,1%,30%,4%,9%[59 µM]
CSc1nnc2n(-c3cccc(C)c3)c(=O)c3c4c(sc3n12)CCCC4,x,x,0%,27%,-9%,-44%[59 µM]
CC1CCN(C(=O)c2[nH]cnc2C(=O)NCC(=O)OC(C)(C)C)CC1,-8%,1%,-27%,14%,-13%,5%
COCCn1c(=O)cnc2cnc(Nc3cccc(OC)c3)nc21,x,16%,x,x,x,6%[0.501 µM]
O=C(COc1ccc(Cl)c2cccnc12)N1CCOCC1,-11%,x,0%,43%,-12%,13%[59 µM]
CCn1c(C)c(C)c2cc(C(=O)NCc3ccc(N(C)C)cc3)ccc21,x,x,22µM*,u,22µM*,13µM*
COc1ccc(CN2C(=O)c3cccnc3C2Nc2ccc(C)cc2)cc1 (stereo unspecified),u,-5%,u,-19%,-11%[57.1 µM],-31%[59 µM]
CCCCc1nc2ccn(CC(=O)N(C)C)c(=O)c2n1Cc1ccc(-c2ccccc2-c2nn[nH]n2)cc1,x,50µM*,x,x,x,-9%[59 µM]
Cc1ccc(CNC(=O)c2cn(C3CCCCC3)c(=O)c3c2c2ccccc2n3C)o1,u,18µM*,-32%,-2%,-34%,50µM*
CN(Cc1ccccc1)C(=O)CCC1CCN(C(=O)c2ccccc2C(F)(F)F)CC1,1%,-11%,-9%,33%,-2%,x
COc1cc2c(Nc3ccc(Br)cc3F)ncnc2cc1OCC1CCN(C)CC1,x,-5%,x,x,x,u
Cc1cccc(C(=O)NCC(=O)N2CCN(S(=O)(=O)c3ccc4c(c3)OCCO4)CC2)c1,7%,x,8%,32%,7%,9%[12.7 µM]
OC(COc1ccc2c(c1)OCO2)CN1CCCCC1 (stereo unspecified),4%,5%,-9%,25%,9%,-2%
O=C/C=C/c1c(-c2ccccc2)cc2oc3ccccc3cc1-2,-12%,-21%,3.5µM*,6.3µM*,6.3µM*,8.9µM*
O=C1CC(c2ccccc2)Sc2nc3ccccc3n21 (stereo unspecified),-10%,9%,11%,60%,18%,u
Clc1ccc(C2=C3CCCCn4c(-c5ccccc5)c[n+](c43)C2)cc1,-14%,79µM*,50µM*,2%,u,14µM*
COc1ccc(-c2n[nH]c(=S)n2Cc2ccccc2)cc1OC,-13%,-11%,-34%,u,10µM*,x
CC1=CC(=O)CC(C)(C)C1(O)/C=C/C(C)=C\C(=O)O (stereo unspecified),x,10%,x,x,x,x

# Bioassay records: PubChem, National Center for Advancing Translational Sciences (NCATS)
